FBW7 act: activators of human E3 ligase FBW7; Q969H0; AlphaScreen FBW7–phospho-cyclin E peptide binding, activator screen; normalized activity (activation), % at 26.1 µM; 650,000 tested, 0.13% active; AID 1259310; in the data active = normalized activity above about 1.9%;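 note: purified mutant Fbw7 with reduced substrate affinity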
Target sequence (Q969H0 whole entry, looked up): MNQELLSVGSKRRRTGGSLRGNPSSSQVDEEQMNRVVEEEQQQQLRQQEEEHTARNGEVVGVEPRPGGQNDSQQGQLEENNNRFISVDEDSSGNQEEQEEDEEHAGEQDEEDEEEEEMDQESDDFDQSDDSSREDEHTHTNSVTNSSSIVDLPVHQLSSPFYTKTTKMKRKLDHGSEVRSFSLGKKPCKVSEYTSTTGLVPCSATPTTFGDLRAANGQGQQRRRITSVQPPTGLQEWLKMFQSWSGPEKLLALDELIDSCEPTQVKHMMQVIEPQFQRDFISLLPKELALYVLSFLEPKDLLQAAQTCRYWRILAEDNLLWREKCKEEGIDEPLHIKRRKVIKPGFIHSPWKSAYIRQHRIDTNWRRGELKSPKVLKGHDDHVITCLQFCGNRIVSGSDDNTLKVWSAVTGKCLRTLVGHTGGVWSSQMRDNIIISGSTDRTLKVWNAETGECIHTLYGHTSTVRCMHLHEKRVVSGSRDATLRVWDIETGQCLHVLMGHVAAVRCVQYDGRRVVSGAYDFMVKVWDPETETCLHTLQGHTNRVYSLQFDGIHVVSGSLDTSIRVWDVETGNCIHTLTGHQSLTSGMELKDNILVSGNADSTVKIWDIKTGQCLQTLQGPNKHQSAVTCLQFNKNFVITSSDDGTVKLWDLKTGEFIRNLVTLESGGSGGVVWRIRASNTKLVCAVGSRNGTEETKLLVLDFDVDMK
MITF inh: blocks human microphthalmia-associated transcription factor; AlphaScreen MITF homodimerization, bead proximity signal; inhibition, % at 2.6 µM; 650,000 tested, 0.91% active; O75030; in the data active = inhibition above about 50%;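 note: 0% = vehicle wells with protein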
GPR151 ag: human GPR151 activation; 650,000 tested, 1% active; PathHunter beta-arrestin GPR151 cells, luminescence; Q8TDV0; AID 1508602; activation, % at 11.2 µM; in the data active = activation above about 4.9%;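 note: 0% = median of compound wells and 100% = cells with positive control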
TEAD-YAP inh: TEAD-YAP interaction inhibition; 640,000 tested, 1.4% active; inhibition, % at 9.12 µM; HEK-TIYL cells, TEAD-Gal4/YAP UAS-luciferase luminescence; in the data active = inhibition above about 32%;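 note: 0% = median of test compound wells and 100% = reference inhibitor wells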
* = called active by the depositor. Sampled rows, rich in hits. Any-hit rate of the full collection: about 3.5%.

SMILES	FBW7 act	MITF inh	GPR151 ag	TEAD-YAP inh
O=C(c1cc([N+](=O)[O-])ccc1N1CCCCC1)N1CCN(c2ccccc2)CC1	0	-1	1	48*
CCCC(=O)Nc1ccc(S(=O)(=O)Nc2nccc(C)n2)cc1	0	18	-1	-2
OC1CCN(c2ccc(Nc3nccc(-c4cc(F)cc(N5CCOCC5)c4)n3)cc2)CC1	0	10	1	48*
c1csc(CNc2ncnc3sccc23)c1	0	4	1	32*
Cc1noc(C)c1-c1nc(NCCCN2CCCC2=O)c2ncn(-c3ccsc3)c2n1	0	-2	-2	59*
O=C(Nc1nc2ccccc2s1)c1ccccc1F	1	2	-11	87*
Cc1ncc(CO)c(CNc2cccc(Cl)c2)c1O	0	11	3	-4
O=C(O)c1cc(N=Cc2c(O)n(Cc3ccco3)c(=O)[nH]c2=O)ccc1Cl	0	76*	0	5
Cc1c(C(=O)NCC(C)O)sc2ncnc(NC3CC3)c12 (configuration not stated)	0	-1	0	-3
O=[N+]([O-])c1ccc(CN2CCSCC2)cc1	0	48	1	5
CCCCC(=O)Nc1sc2c(c1C(N)=O)CCN(C(=O)OCC)C2	0	7	-1	50*
CCOc1cccc(/C=N\NC(=O)c2cccnc2)c1O	-1	59*	-1	31
C=CCNC(=S)NNC(=O)c1ccccc1O	-2	-3	0	89*
Cc1ccc(Cl)cc1NC(=O)c1oc(=O)c2ccccc2c1-c1ccccc1	0	7	0	-4
Cc1ccc(NC(=O)c2cc3ccccc3oc2=O)cc1	0	10	-1	18
O=c1[nH]c(=S)n(Cc2ccco2)c(O)c1/C=C1\C=CC=N1	-1	101*	1	-3
O=C1NC(=O)C(CCc2ccccc2)(C2CCN(Cc3cnn(-c4ccccc4)c3)CC2)N1 (configuration not stated)	0	3	0	7
C=CCn1c(C)cc(C2=NNC(=Nc3ccccc3)SC2)c1C	1	18	0	-43
O=C(Nc1cc(C(F)(F)F)ccc1N1CCCC1)c1cc([N+](=O)[O-])ccc1Cl	0	7	-1	86*
CCCC(=O)Nc1sc2c(c1C(N)=O)CCN(C(=O)OCC)C2	0	1	-1	51*
C=CCOC(=O)C1=C(C)OC(N)=C(C#N)C1c1cccc2ccccc12 (configuration not stated)	1	16	0	-2
COC(=O)C1=CN(c2ccc(C(=O)OC)cc2)C=C(C(=O)OC)C1c1cc(C)ccc1C	0	-1	0	-8
CCn1c(C(O)c2cc(OC)c(OC)c(OC)c2)nc2ccccc21 (configuration not stated)	2.3*	16	0	9
CC(C)N1CCc2c(sc(NC(=O)C(C)(C)C)c2C(N)=O)C1	1	13	0	74*
CCN(CC)c1ccc(N/C(N)=N/c2nc(C)cc(C)n2)cc1 (tested in a mixture with another compound)	0	17	1	58*
SMILES	FBW7 act	MITF inh	GPR151 ag	TEAD-YAP inh
O=C(Nc1cccc2ccccc12)c1cc([N+](=O)[O-])ccc1Cl	0	14	2	60*
CCOC(=O)CC(=O)CSc1nc(-c2cccs2)cc(C(F)(F)F)c1C#N	0	-6	0	5
COc1ccccc1Cn1c(=S)[nH]c2cc(C(=O)N3CCCCC3)ccc2c1=O	1	16	-1	10
Cc1c(Cl)cccc1NC(=O)CSC1=C(C#N)C(c2ccco2)C2=C(CCCC2=O)N1 (configuration not stated)	0	49	1	38*
CC1=C(C(=O)Nc2ccccc2C)C(c2ccccc2)C(C#N)=C(SCC(=O)Nc2ccccc2C)N1 (configuration not stated)	0	23	1	2
CC(=O)Nc1ccc(NC(=O)CSc2nnnn2-c2cc(C)ccc2C)cc1	1	-7	0	-6
CCn1c(=O)cc(SCC(=O)NCc2cccs2)c2ccccc21	0	13	0	43*
CC(C)(C)n1ncc2c(=O)n(CC(=O)OCc3ccccc3)cnc21	0	0	-1	82*
Cc1ncc(CO)c(/C=N/Nc2ccc(C(F)(F)F)cc2[N+](=O)[O-])c1O	0	-10	1	4
O=C1OC(C23CC4CC(CC(C4)C2)C3)=N/C1=C\c1cccnc1	0	11	-1	0
O=C(NC(=S)Nc1ccc(Cl)cn1)c1ccccc1[N+](=O)[O-]	0	21	-1	-12
CC(=O)c1cn(CC(=O)NCCOc2ccc(Cl)cc2)c2ccccc12	0	-13	0	40*
Cc1nc2ccccn2c1C(=O)N/N=C/c1ccc(O)c(O)c1O	0	76*	0	8
CCOC(=O)C1(N(CC)CC)Sc2cc(C)ccc2NC1=O (configuration not stated)	0	7	-2	-1
CCCCN(C)c1nnc(NC(=O)Nc2cc(OC)c(OC)c(OC)c2)s1	0	11	0	56*
COc1cc(C(=O)Nc2sc3c(c2C(N)=O)CCN(C)C3)cc(OC)c1OC	0	10	0	-2
CCOC(=C\N(C)C)/C=C(/C(C)=O)C(=O)OC	0	-3	1	-10
C=CCN1C(=O)C(O)(CC(=O)c2ccccc2Cl)c2cc(Br)ccc21 (configuration not stated)	0	12	1	5
Cc1noc(C)c1CCC(=O)N1CCC(C(=O)Nc2cccc(-c3ccco3)c2)CC1	0	0	0	34*
CCC(c1nnnn1CCOC)N(Cc1cc2ccc(OC)cc2[nH]c1=O)C1CCCC1 (configuration not stated)	0	-2	1	58*
Cc1ccc[n+](C(C)C(=O)c2ccc(-c3ccccc3)cc2)c1 (configuration not stated)	0	-10	0	66*
CC(C)N(CCNc1nc(-c2ccc(N3CCOCC3)nc2)nc2c1ncn2-c1ccsc1)C(C)C	0	6	0	43*
Fc1cccc(Nc2nc3nonc3nc2Nc2cccc(F)c2)c1	0	-5	0	24
COC(=O)C1=CN(CCc2ccccc2)C=C(C(=O)OC)C1c1ccc2c(c1)OCO2	3.2*	2	0	-3
COc1ccc(/C=C2\SC(=Nc3cccc4ccccc34)NC2=O)c(OC)c1	0	15	-1	59*
SMILES	FBW7 act	MITF inh	GPR151 ag	TEAD-YAP inh
Oc1ccc(/C=N/Nc2nnc3c(n2)[nH]c2ccccc23)c(O)c1O	-1	111*	0	-10
Nc1ccc(Cl)c(NC(=O)c2ccc(Cl)cc2Cl)c1	1	0	1	87*
Cc1noc(C)c1CCC(=O)N1CCOc2ccc(CN3CCc4ccccc4C3)cc2C1	0	-16	0	-8
COc1ccc(-c2cn3cc(C)ccc3n2)cc1OC	0	4	-8	-5
COc1ccc(N2CCN(C(C)CC(=O)O)CC2)cc1 (configuration not stated)	0	72*	0	-7
Cc1c(CN2C(=O)c3cccc(N4CCN(C(=O)CC(C)(C)C)CC4)c3C2=O)cnn1C	0	-11	-1	-9
COC(=O)CSC1=C(C#N)C(c2cccc(Cl)c2)CC(=O)N1 (configuration not stated)	0	-3	0	57*
CC(=O)c1ccc(/C=C/c2nc3ccccc3n2C)o1	0	-2	-5	53*
COc1cc2c(c(OC)c1OC)-c1ccc(OC)c(=O)cc1[C@@H](NC(C)=O)CC2	0	16	-1	58*

High-throughput results: PubChem, The Scripps Research Institute Molecular Screening Center
